# Measured values taken from PubChem BioAssay (NCATS).
# Inconclusive results are not listed. The source made the active and inactive calls. The call rests on the fitted dose curve; in most records, active means well fitted cell-killing curve with a large enough effect; inconclusive means small, poorly fitted or top-dose-only effect, or effect the other way; inactive means no such curve, though single readings can be large or run the other way. Non-standard residues stand in square brackets, D forms with d. Residues, ends and D or L forms follow the SMILES beside them. *: point of attachment. Nva = CCC[C@H](N)C(=O)O; Cbz = O=C(OCc1ccccc1)*
# What was measured:
# [1] = Quantitative High-Throughput drug screen in 47 multiple myeloma cell lines against the NCATS MIPE library collection: KMS11_JCRBsus cell viability assay (AID 1919873); further: nearly all actives have a fitted effect of over 50% in size
# Procedure, shortened: (§1)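 Viability after 48 h drug exposure was measured as ATP-dependent luminescence. Cells, 500 per well, sat at 37 °C under 5% CO2; DMSO wells set 100%, media-only wells 0%.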
# [2] = Quantitative High-Throughput drug screen in 47 multiple myeloma cell lines against the NCATS MIPE library collection: KMS28BM_JCRB cell viability assay (AID 1919874); further: nearly all actives have a fitted effect of over 35% in size
# Procedure, shortened: as §1
# Potency means the concentration at half of the fitted maximal effect.
SMILES,Potency [1],Potency [2]
C[C@H]1C[C@H]2[C@@H]3CCC4=CC(=O)C=C[C@]4(C)[C@@H]3C(=O)C[C@]2(C)[C@@]1(O)C(=O)CO,inactive,
COC[C@H](NC(=O)c1cnc(C)s1)C(=O)N[C@@H](COC)C(=O)N[C@@H](Cc1ccccc1)C(=O)[C@@]1(C)CO1,0.0187 µM (active),0.0418 µM (active)
CCNC(=O)c1cc2c(-c3cc(OCCN4CCCC4)c(Cl)cc3Cl)nc(N)nc2s1,0.59 µM (active),1.32 µM (active)
CCC[C@@H](C=O)NC(=O)[C@H](CC(C)C)NC(=O)[C@H](CC(C)C)NC(=O)OCc1ccccc1 (Cbz-Leu-Leu-[Nva]-aldehyde),0.148 µM (active),0.187 µM (active)
Cc1cc(Nc2ncc3c(n2)N(C)C(=O)N(c2cc(NC(=O)c4cccc(C(F)(F)F)c4)ccc2C)C3)n(C)n1,0.235 µM (active),3.32 µM (active)
C=Cc1c(C)c2cc3nc(cc4[nH]c(cc5nc(cc1[nH]2)C(C)=C5CCC(=O)O)c(CCC(=O)OC)c4C)[C@@]1(C)C3=CC=C(C(=O)OC)[C@H]1C(=O)OC,9.35 µM (active),0.418 µM (active)
C=CC(=O)Nc1ccc2ncnc(Nc3ccc(OCc4cccc(F)c4)c(Cl)c3)c2c1,0.187 µM (active),0.132 µM (active)
CN1CCCN(C(=O)c2cccc(-c3ccc(C=C4C(=O)Nc5ccc(Cl)cc54)o3)c2)CC1,9.35 µM (active),10.5 µM (active)
CCCCCCCCCCCCc1ccc(S(=O)(=O)Nc2nncs2)cc1,inactive,inactive
NS(=O)(=O)OC[C@@H]1C[C@@H](n2ccc3c(N[C@H]4CCc5ccccc54)ncnc32)C[C@H]1O,0.296 µM (active),
N#CC(=C(O)c1ccc(Cl)cc1Cl)c1nc2cc(Cl)ccc2c(=O)[nH]1,inactive,inactive
CC(=O)OC[C@@H]1O[C@@H](n2ccc(=O)[nH]c2=O)[C@H](OC(C)=O)[C@H]1OC(C)=O,inactive,inactive
OCCN1C[C@H](O)[C@@H](O)[C@H](O)[C@@H]1CO,inactive,
CCOC(=O)N1CCN([N+]([O-])=NOc2ccc([N+](=O)[O-])cc2C#N)CC1,0.662 µM (active),0.935 µM (active)
CCCNC(=O)[C@H]1O[C@H]1C(=O)N[C@H](C(=O)N1CCC[C@@H]1C(=O)OC)C(C)CC (stereo partly specified),23.5 µM (active),7.43 µM (active)
CC(C)NC[C@@H](C(=O)N1CCN(c2ncnc3c2[C@H](C)C[C@H]3O)CC1)c1ccc(Cl)cc1,4.69 µM (active),2.96 µM (active)
COc1cc(C(C)C)c(Oc2cnc(NC(CO)CO)nc2N)cc1I,inactive,inactive
C[N+]1(C)[C@@H]2C[C@@H](OC(=O)C(O)(c3cccs3)c3cccs3)C[C@H]1[C@@H]1O[C@@H]12,inactive,inactive
COC(=O)C1C2CC3c4[nH]c5cc(OC)ccc5c4CCN3CC2CC(OC(=O)c2cc(OC)c(OC)c(OC)c2)C1OC (stereo unspecified),29.6 µM (active),20.9 µM (active)
COC1=C2C[C@@H](C)C[C@H](OC)[C@@H](O)[C@@H](C)C=C(C)[C@H](OC(N)=O)[C@@H](OC)C=CC=C(C)C(=O)NC(=CC1=O)C2=O,0.0833 µM (active),0.0935 µM (active)
CC(C)c1cc(C(C)C)c(CC(=O)NS(=O)(=O)Oc2c(C(C)C)cccc2C(C)C)c(C(C)C)c1,2.35 µM (active),inactive
CN1[C@H]2CC(OC(=O)[C@@H](CO)c3ccccc3)C[C@H]1[C@H]1O[C@H]12 (stereo partly specified),inactive,inactive
CC(C)OC(=O)[C@H](C)N[P@](=O)(OC[C@H]1O[C@@H](n2ccc(=O)[nH]c2=O)[C@](C)(F)[C@H]1O)Oc1ccccc1,inactive,inactive
O=C(CCCCCCC(=O)Nc1cccnc1)NO,5.9 µM (active),4.18 µM (active)
CC(C(C)N1CC(=O)NC(=O)C1)N1CC(=O)NC(=O)C1 (stereo unspecified),inactive,inactive
Oc1ccc(-c2ccc(-c3cc(Nc4cccc(CNC5CC5)c4)n[nH]3)cc2)c(O)c1,1.32 µM (active),1.32 µM (active)
C=CC[C@@H]1C=C(C)C[C@H](C)C[C@H](OC)[C@H]2O[C@@](O)(C(=O)C(=O)N3CCCC[C@H]3C(=O)O[C@H](C(C)=C[C@@H]3CC[C@H](O)[C@H](OC)C3)[C@@H](C)[C@@H](O)CC1=O)[C@@H](C)C[C@@H]2OC,0.833 µM (active),0.833 µM (active)
